# Values without a mark were called inactive.
# Compound: C#CCNC(=O)CCSSCCC(=O)NCCc1ccc(C=O)c(C=O)c1
# Experiment: lysine labeling ratio R10:1 (500 µM / 50 µM probe), SILAC-ABPP in living cells; higher = lower intrinsic lysine reactivity toward the probe, active = 2 or less
# Conditions: HeLa; probe concentrations 500 vs 50 µM
# Outline: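 R, given per lysine, is the filtered median high-probe/low-probe MS1 peptide ratio, with the median then taken across forward and reverse replicates. Cells were living SILAC light and heavy HeLa cells in PBS at room temperature, labelled with 50 µM or 500 µM of an alkyne-tagged, disulfide-linked lysine probe. The ceiling applied is 20.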
# UniProt P05783, sequence (P05783 whole entry): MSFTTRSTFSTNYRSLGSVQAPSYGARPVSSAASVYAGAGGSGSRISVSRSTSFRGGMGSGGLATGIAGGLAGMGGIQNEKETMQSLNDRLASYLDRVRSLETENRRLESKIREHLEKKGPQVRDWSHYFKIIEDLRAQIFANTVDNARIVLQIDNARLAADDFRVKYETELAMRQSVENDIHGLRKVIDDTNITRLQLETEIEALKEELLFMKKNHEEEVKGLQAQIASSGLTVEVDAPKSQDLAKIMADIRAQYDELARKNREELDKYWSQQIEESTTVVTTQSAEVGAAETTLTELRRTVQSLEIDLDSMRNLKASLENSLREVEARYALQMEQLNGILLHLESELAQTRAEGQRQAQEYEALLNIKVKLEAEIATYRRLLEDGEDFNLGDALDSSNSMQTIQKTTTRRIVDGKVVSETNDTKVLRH
# UniProt Q9Y230, sequence (Q9Y230 whole entry): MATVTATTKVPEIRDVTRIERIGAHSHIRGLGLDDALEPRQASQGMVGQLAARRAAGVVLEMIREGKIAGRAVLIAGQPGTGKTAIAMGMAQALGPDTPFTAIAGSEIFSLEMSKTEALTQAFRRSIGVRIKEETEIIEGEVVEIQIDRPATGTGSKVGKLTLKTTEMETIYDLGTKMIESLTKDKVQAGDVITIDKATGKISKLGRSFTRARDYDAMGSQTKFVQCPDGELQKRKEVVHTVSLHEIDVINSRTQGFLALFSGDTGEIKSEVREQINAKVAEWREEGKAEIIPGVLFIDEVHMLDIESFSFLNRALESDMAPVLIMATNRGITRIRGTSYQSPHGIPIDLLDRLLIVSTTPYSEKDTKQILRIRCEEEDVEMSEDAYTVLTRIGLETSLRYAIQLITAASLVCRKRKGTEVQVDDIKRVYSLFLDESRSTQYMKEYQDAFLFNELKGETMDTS
# UniProt Q96PD2, sequence (Q96PD2 whole entry): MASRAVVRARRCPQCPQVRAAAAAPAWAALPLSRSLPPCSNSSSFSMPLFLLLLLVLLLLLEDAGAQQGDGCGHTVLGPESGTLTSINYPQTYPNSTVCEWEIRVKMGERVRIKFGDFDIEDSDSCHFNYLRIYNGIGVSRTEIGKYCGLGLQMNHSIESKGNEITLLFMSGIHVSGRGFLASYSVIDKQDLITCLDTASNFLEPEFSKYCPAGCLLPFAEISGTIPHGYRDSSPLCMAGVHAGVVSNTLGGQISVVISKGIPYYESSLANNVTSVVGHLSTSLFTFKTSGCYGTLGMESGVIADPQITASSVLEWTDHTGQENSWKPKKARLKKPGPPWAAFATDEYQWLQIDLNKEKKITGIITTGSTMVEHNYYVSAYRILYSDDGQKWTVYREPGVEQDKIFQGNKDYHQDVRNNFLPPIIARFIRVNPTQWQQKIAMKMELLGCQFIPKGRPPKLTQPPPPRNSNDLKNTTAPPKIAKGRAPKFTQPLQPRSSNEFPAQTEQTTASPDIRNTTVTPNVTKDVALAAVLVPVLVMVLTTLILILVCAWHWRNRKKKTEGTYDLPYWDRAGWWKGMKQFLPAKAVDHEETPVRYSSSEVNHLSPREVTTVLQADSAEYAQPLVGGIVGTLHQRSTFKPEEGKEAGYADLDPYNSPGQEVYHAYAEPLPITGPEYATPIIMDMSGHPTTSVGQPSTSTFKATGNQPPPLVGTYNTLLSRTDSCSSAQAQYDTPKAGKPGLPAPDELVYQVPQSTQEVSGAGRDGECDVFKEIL
# UniProt P32004, sequence (P32004 whole entry): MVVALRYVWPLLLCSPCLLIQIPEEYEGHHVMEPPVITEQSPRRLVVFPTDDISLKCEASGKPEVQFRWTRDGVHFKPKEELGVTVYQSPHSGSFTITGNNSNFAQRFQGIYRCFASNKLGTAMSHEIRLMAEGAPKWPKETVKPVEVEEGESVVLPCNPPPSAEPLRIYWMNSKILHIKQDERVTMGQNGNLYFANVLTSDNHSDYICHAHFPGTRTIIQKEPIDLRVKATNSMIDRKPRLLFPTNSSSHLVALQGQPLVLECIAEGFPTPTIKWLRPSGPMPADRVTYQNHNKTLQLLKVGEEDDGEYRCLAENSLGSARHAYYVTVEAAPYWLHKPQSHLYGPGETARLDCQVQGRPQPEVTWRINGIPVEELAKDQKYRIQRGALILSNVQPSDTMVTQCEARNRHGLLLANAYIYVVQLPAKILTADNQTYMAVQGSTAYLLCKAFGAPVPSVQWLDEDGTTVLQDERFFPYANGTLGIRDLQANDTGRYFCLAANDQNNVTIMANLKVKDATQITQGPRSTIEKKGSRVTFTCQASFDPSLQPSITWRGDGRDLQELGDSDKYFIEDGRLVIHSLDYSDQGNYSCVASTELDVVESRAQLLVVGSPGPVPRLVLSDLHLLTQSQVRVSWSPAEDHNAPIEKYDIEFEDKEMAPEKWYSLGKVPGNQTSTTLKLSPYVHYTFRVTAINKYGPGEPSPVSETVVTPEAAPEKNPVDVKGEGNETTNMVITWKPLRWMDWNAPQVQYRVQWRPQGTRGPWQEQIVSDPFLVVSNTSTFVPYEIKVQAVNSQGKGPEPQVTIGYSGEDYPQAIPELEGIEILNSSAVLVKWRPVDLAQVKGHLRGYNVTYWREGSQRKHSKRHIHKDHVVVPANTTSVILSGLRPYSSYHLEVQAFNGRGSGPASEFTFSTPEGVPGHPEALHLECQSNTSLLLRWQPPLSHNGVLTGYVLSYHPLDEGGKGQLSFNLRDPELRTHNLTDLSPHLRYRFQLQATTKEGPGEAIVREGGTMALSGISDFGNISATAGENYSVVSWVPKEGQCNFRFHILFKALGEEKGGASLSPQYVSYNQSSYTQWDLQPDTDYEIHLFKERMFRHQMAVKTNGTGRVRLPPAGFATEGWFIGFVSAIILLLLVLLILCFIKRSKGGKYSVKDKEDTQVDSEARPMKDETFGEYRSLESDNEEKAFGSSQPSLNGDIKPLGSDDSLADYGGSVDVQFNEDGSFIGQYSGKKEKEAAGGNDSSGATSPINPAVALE
# UniProt P08174, sequence (P08174 whole entry): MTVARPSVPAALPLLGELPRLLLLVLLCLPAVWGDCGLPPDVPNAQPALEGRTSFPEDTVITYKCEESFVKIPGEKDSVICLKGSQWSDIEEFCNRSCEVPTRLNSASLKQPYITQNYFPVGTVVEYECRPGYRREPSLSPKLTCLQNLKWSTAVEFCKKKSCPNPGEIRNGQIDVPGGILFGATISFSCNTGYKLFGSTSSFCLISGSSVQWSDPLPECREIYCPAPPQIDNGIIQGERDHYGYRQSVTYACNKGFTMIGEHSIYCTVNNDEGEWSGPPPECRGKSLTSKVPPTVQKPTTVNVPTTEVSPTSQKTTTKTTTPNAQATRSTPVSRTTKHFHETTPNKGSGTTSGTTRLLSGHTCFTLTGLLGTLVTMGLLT
# UniProt Q9NR28, sequence (Q9NR28 whole entry): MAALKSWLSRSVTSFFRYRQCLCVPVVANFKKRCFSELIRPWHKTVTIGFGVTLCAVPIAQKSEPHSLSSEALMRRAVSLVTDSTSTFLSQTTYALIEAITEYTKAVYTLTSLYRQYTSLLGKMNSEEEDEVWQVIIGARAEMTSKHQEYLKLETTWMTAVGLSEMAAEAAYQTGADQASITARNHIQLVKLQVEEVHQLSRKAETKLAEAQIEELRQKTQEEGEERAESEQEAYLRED
# UniProt Q9P2B2, sequence (Q9P2B2 whole entry): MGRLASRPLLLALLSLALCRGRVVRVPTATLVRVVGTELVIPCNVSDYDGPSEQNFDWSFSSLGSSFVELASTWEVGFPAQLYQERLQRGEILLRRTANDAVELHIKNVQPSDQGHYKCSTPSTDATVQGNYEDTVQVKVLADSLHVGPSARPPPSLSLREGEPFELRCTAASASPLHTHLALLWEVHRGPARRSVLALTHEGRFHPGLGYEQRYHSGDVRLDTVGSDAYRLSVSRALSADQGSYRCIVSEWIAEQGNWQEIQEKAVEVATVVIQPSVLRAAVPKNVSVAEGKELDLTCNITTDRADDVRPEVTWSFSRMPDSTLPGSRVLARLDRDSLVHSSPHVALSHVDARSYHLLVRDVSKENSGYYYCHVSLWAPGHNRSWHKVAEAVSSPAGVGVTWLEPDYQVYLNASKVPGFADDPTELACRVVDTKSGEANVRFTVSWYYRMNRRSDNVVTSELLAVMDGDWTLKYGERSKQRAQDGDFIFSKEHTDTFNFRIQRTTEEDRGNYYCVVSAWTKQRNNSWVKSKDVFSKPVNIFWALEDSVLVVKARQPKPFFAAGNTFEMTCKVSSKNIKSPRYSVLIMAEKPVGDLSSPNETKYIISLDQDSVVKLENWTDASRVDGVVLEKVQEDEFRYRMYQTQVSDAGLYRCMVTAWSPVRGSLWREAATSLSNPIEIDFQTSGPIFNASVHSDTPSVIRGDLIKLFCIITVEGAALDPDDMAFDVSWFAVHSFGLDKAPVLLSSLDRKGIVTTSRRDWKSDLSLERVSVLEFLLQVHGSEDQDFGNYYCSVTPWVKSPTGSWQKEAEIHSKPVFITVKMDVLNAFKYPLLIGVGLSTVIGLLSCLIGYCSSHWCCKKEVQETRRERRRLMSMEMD
# UniProt P08670, sequence (P08670 whole entry): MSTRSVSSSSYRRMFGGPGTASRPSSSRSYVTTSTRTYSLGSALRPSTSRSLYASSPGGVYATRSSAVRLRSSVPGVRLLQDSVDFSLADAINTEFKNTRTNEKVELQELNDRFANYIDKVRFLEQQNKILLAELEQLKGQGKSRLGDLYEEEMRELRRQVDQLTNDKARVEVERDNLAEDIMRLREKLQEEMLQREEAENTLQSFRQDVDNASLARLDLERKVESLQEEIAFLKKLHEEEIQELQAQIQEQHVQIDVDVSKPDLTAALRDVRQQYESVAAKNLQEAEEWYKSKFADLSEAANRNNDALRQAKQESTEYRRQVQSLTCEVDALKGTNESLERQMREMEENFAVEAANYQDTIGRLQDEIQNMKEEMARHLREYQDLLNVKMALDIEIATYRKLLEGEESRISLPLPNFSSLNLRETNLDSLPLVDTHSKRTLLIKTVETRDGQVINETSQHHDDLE
# UniProt P61769, sequence (P61769 whole entry): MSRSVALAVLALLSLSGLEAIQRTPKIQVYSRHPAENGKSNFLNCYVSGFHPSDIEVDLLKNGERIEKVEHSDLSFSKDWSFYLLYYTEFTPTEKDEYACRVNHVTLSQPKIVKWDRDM
row,Target,lysine labeling ratio R10:1
1,FRAS1 (lysine site: K2521) (UniProt Q86XX4),2.03
2,P30462 (lysine site: K210) (UniProt P01889),2.33
3,XRCC6 (lysine site: K129) (UniProt P12956),1.62 (active)
4,RPL35A (lysine site: K45) (UniProt P18077),1.38 (active)
5,NPR3 (lysine site: K127) (UniProt P17342),4.43
6,UniProt Q8WXI7 (lysine site: K12623),3.22
7,PSMA7 (lysine site: K28) (UniProt O14818),2.85
8,HSPA8 (lysine site: K319) (UniProt P11142),4.74
9,BCAP31 (lysine site: K176) (UniProt P51572),0.745 (active)
10,PTGFRN (lysine site: K579) (UniProt Q9P2B2),2.67
11,TNPO1 (lysine site: K889) (UniProt Q92973),1.09 (active)
12,KRT18 (lysine site: K317) (UniProt P05783),7.92
13,DCBLD2 (lysine site: K391) (UniProt Q96PD2),3.28
14,STS (lysine site: K368) (UniProt P08842),1.48 (active)
15,VIM (lysine site: K168) (UniProt P08670),3.85
16,RUVBL2 (lysine site: K279) (UniProt Q9Y230),2.65
17,FLNB (lysine site: K2470) (UniProt O75369),1.78 (active)
18,DIABLO (lysine site: K219) (UniProt Q9NR28),1.92 (active)
19,NUMA1 (lysine site: K751) (UniProt Q14980),2.82
20,IGSF8 (lysine site: K143) (UniProt Q969P0),2.9

row,Target,lysine labeling ratio R10:1
1,UniProt Q9BZM4 (lysine site: K192),1.43 (active)
2,ORMDL3 (lysine site: K79) (UniProt Q8N138),5.16
3,LRPAP1 (lysine site: K107) (UniProt P30533),1.78 (active)
4,EPHA5 (lysine site: K194) (UniProt P54756),2.4
5,CELSR2 (lysine site: K2121) (UniProt Q9HCU4),2.98
6,IGF1R (lysine site: K469) (UniProt P08069),3.98
7,KRT18 (lysine site: K247) (UniProt P05783),7.86
8,FASN (lysine site: K1704) (UniProt P49327),2.46
9,EEF1G (lysine site: K243) (UniProt P26641),1.4 (active)
10,L1CAM (lysine site: K144) (UniProt P32004),1.09 (active)
11,CD55 (lysine site: K161) (UniProt P08174),0.828 (active)
12,MYO1C (lysine site: K667) (UniProt O00159),2.86
13,ANP32B (lysine site: K68) (UniProt Q92688),1.78 (active)
14,UniProt P16144 (lysine site: K151),1.53 (active)
15,ABCB1 (lysine site: K748) (UniProt P08183),1.52 (active)
16,CD9 (lysine site: K135) (UniProt P21926),3.43
17,EHD1 (lysine site: K220) (UniProt Q9H4M9),4.05
18,UniProt P62851 (lysine site: K114),2.69
19,B2M (lysine site: K111) (UniProt P61769),15.6
20,CHCHD3 (lysine site: K37) (UniProt Q9NX63),1.57 (active)
